Compound activity: PubChem, several laboratories
A selection: hits, their analogues and other compounds. The true share with any hit is near 3.1%.
TROY signal inh: TROY signaling inhibition | inhibition, % at 10 µM | 360,000 compounds, 0.98% hits | Q293 LMP1-TROYcd NF-kB luciferase reporter, 4 h | AID 1347056;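 active means compounds whose plate-normalised and pattern-corrected inhibition of the luciferase reporter signal at the single screening dose is 50% or more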
PAX8 inh HTS: lowers PAX8-driven luciferase in RMG-I cells; RMG-I TPO-luciferase reporter, SteadyGlo, 24 h; inhibition, % at 12.6 µM; 360,000 compounds, 1.2% hits; AID 652154;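 active means mean replicate inhibition at least 60% with every replicate also reaching 60%; inconclusive means only one of the two criteria is met; inactive means mean below 60% and not all replicates reaching 60%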;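 further: luciferase light reporting Pax8 driven TPO promoter activity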
EWS-Fli block: inhibitors of EWS/Fli oncoprotein transcriptional activity | A673 NR0B1-luciferase reporter, viability-normalised | AID 651661 | inhibition, % at 12.6 µM | 350,000 compounds, 0.67% hits;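 active means mean inhibition of at least 50% after viability correction, with every replicate also passing that limit; inconclusive means mean reaches 50% but only one of two replicates passes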;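 further: firefly luciferase signal divided by Alamar Blue viability fluorescence both relative to DMSO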
EBV LMP1 NFkB: Epstein-Barr LMP1 NF-kappaB reporter inhibition | 350,000 compounds, 0.69% hits | AID 504558 | LMP1-induced NF-kappaB luciferase reporter cells, luminescence | inhibition, % at 12.5 µM; in the data active means inhibition above about 41%; inconclusive means no clear call, values can overlap the other calls
LGR2 antag: blocks bursicon-induced cAMP signaling via Drosophila LGR2; inhibition, % at 9.99 µM; HEK293 LGR2, CRE-luciferase, bursicon-stimulated, 4 h; 380,000 compounds, 0.35% hits; AID 720647;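 active means drop in luminescence signal, shown as inhibition above about 50% in the replicate tests, limit read from the data, passing the limit was not always enough; inconclusive means probably only some replicates passing the limit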;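 further: agonist challenge used bursicon conditioned medium at about half maximal strength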
TWEAK-Fn14 inh: blocks TWEAK-Fn14 interaction in a reporter cell assay | TWEAK-stimulated Fn14 reporter cells, luciferase luminescence, 8 h | inhibition, % at 10 µM | 360,000 compounds, 2% hits; in the data active means inhibition above about 50%
A number is an active result; – = inactive; ? = inconclusive; · = not tested or not shown; ! = a repeat was not active.

SMILES	TROY signal inh	PAX8 inh HTS	EWS-Fli block	EBV LMP1 NFkB	LGR2 antag	TWEAK-Fn14 inh
O=C(C/C=N/OCc1c(Cl)cccc1Cl)c1cnc(-c2ccccc2)s1	53.7	·	·	–	·	–
C[C@H](CO)N1C[C@H](C)[C@H](CN(C)Cc2ccncc2)Oc2c(NS(=O)(=O)c3ccccc3)cccc2C1=O	·	–	–	·	–	·
CCCn1c(=S)[nH]c2cc(C(=O)N3CCCC(C(=O)OCC)C3)ccc2c1=O (stereo unspecified)	–	·	·	–	·	55
Cc1noc(C)c1S(=O)(=O)N(C)C[C@@H]1Oc2ccc(NC(=O)NC3CCCCC3)cc2CC(=O)N([C@@H](C)CO)C[C@@H]1C	·	–	–	·	–	·
CC(=Nc1ccccc1)C1=C(O)C(Cc2ccc(O)cc2)NC1=O (stereo unspecified)	–	67	–	–	–	–
CO[C@@H]1CN(C)C(=O)c2ccc(NC(=O)Nc3ccc4c(c3)OCO4)cc2OC[C@@H](C)N(C(C)=O)C[C@H]1C	·	–	–	·	–	·
O=C(Nc1nccs1)[C@H]1[C@H](CO)[C@H]2Cn3c(cccc3=O)[C@@H]1N2C(=O)C1CCCC1	·	–	–	·	–	·
Cc1onc(-c2ccccc2Cl)c1C(=O)N1CCN(c2cccc(Cl)c2)CC1	–	–	54	–	–	–
C[C@H](CO)N1C[C@H](C)[C@@H](CN(C)S(C)(=O)=O)Oc2ccc(NC(=O)Nc3ccc(C(F)(F)F)cc3)cc2CC1=O	·	–	·	·	–	·
O=C(O)c1ccc(C(=O)O)c(C(=O)c2ccc(NC(=O)c3ccccc3)cc2)c1	–	–	–	60	–	–
Cc1ccc(S(=O)(=O)N[C@H]2C=C[C@@H](CC(=O)NCc3ccncn3)O[C@H]2CO)cc1	·	–	–	·	–	·
CS(=O)(=O)c1ccc(-c2cc(NC=O)c3ncc(-c4ccc(F)cc4)n3c2)cc1	–	68	–	·	–	–
C[C@H]1CCCCO[C@H](CN(C)Cc2ccc(C(F)(F)F)cc2)[C@@H](C)CN([C@@H](C)CO)C(=O)c2cc(NC(=O)Nc3ccc4c(c3)OCO4)ccc2O1	·	–	–	·	–	·
CCCC(=O)NCCc1nc2ccccc2n1C	–	–	·	–	·	–
C[C@@H]1CN([C@@H](C)CO)C(=O)Cc2cc(NC(=O)CCCCCC(=O)Nc3ccccc3N)ccc2O[C@@H]1CN(C)Cc1ccc(Cl)c(Cl)c1	·	70	–	·	–	·
C[C@@H]1CN([C@@H](C)CO)C(=O)c2cc(NC(=O)c3ccccc3)ccc2O[C@@H](C)CCCCO[C@@H]1CN(C)C(=O)NC1CCCCC1	·	–	–	·	–	·
COc1ccc(S(=O)(=O)N(C)C[C@@H]2OCCCC[C@H](C)Oc3ccc(NC(=O)C4CCCCC4)cc3C(=O)N([C@@H](C)CO)C[C@@H]2C)cc1	·	65	–	·	–	·
C[C@@H]1CN([C@H](C)CO)C(=O)Cc2cc(NC(=O)CCN3CCOCC3)ccc2O[C@@H]1CN(C)S(=O)(=O)c1ccccc1	·	–	–	·	–	·
O=[N+]([O-])c1cc(/C=N\O)ccc1Oc1ccc(F)cc1	–	–	–	65	–	–
C#CCN(C[C@@H]1[C@@H](OC(=O)NCc2ccc(OC)c(OC)c2)[C@@H](OC(=O)NCc2ccc(OC)c(OC)c2)Cn2c(=O)ccc(=O)n21)S(=O)(=O)c1ccc(C)cc1	–	113	–	–	–	–
COc1cc(-c2cnc3c(NC=O)cc(-c4ccc(C)cc4)cn23)cc(OC)c1OC	–	90	–	·	–	–
Cc1noc(C)c1S(=O)(=O)Nc1ccc2c(c1)CC(=O)N([C@H](C)CO)C[C@@H](C)[C@@H](CN(C)Cc1ccc(Cl)c(Cl)c1)O2	·	–	–	·	–	·
CC(Oc1cc2oc(=O)cc(-c3ccccc3)c2cc1Cl)C(=O)NCC1CCC(C(=O)O)CC1 (stereo unspecified)	–	·	–	–	·	–
C[C@@H]1CCCCO[C@@H](CN(C)C(=O)Nc2ccc(C(F)(F)F)cc2)[C@H](C)CN([C@H](C)CO)C(=O)c2cc(NS(=O)(=O)c3ccc(F)cc3)ccc2O1	·	88.0	–	·	–	·
CCCC#Cc1cnc2c(c1)C(=O)N([C@H](C)CO)C[C@H](C)[C@H](CN(C)C(=O)Nc1c(C)noc1C)O2	·	·	–	·	–	·
SMILES	TROY signal inh	PAX8 inh HTS	EWS-Fli block	EBV LMP1 NFkB	LGR2 antag	TWEAK-Fn14 inh
CO[C@@H]1CN(C)C(=O)c2ccc(NC(C)=O)cc2OC[C@@H](C)N(Cc2ccccc2C(=O)O)C[C@H]1C	·	·	–	·	–	·
O=C(OCn1ncc(Br)c(Br)c1=O)c1ccccc1Cl	80	·	·	–	–	97
Oc1ccccc1C1SC(c2ccccc2O)SC(c2ccccc2O)S1 (stereo unspecified)	81	·	–	–	–	51
CSc1nc2c(cc1C#N)CCC2	–	–	–	–	–	–
CC(C)NC(=O)N[C@H]1CC[C@@H](CCn2cc(-c3ccc(F)cc3)nn2)O[C@@H]1CO	·	–	–	·	–	·
Cc1cc(C)c2c(N)c(C(=O)c3ccc(Cl)cc3Cl)sc2n1	–	–	·	–	–	52.3
Cc1cccc(CNc2ncnc3ccc(-c4ccoc4)cc23)c1	55	–	–	75	–	94
C[C@H](O)C#Cc1ccc2c(c1)O[C@@H](CN(C)C(=O)C1CCCCC1)[C@@H](C)CN([C@@H](C)CO)S2(=O)=O	·	·	–	·	–	·
O=C(N[C@@H]1C/C=C\C[C@@H](CC(=O)N(CCO)Cc2ccccc2)C(=O)NCCOC1=O)OCC1c2ccccc2-c2ccccc21	–	·	·	–	·	–
Cc1c(P(=S)(c2ccccc2)c2ccccc2)[n+]2ccccc2n1CCc1ccccc1	–	88.8	–	·	–	–
Nc1c(C(=O)N2CCOCC2)sc2nc3c(cc12)CCCC3	–	71	–	56	71	–
O=C1/C(=C/c2ccc(O)cc2)COc2ccccc21	–	–	–	–	–	66
C[C@H](CO)N1C[C@H](C)[C@@H](CN(C)Cc2ccc(C(F)(F)F)cc2)OCCCC[C@H](C)Oc2ccc(NC(=O)Nc3ccccc3)cc2C1=O	·	–	–	·	–	·
Cc1ccccc1-c1ccc2c(c1)O[C@H](CN(C)C(=O)Nc1ccc(C(F)(F)F)cc1)[C@@H](C)CN([C@H](C)CO)S2(=O)=O	·	77	–	·	–	·
Cc1ccc(Cn2ncc(Cl)c(Cl)c2=O)cc1	–	–	·	–	–	65.4
C[C@@H]1CN([C@H](C)CO)C(=O)c2cc(NS(=O)(=O)c3ccc(F)cc3)ccc2O[C@@H]1CN(C)C(=O)Nc1ccccc1	·	·	–	·	–	·
O=C(CSc1ncnc2nc[nH]c12)c1ccc(Cl)cc1	–	–	–	–	–	–
CO[C@@H](CN(C)C(=O)C1CCOCC1)[C@H](C)CN(C(=O)Nc1ccc(C(F)(F)F)cc1)[C@@H](C)CO	·	·	–	·	–	·
CCCCn1c(SCC(=O)Nc2cccc(OC)c2)nc2ccc(N3CCOCC3)cc2c1=O	62	–	·	–	·	–
CC1=C/C(=N\Nc2ccccc2[N+](=O)[O-])CC(C)(C)C1	58	–	–	–	–	–
C#CCN(C[C@@H]1[C@@H](OC(=O)NCc2ccc(OC)c(OC)c2)[C@@H](OC(=O)NCc2ccc(OC)c(OC)c2)CN(C(=O)OC(C)C)N1C(=O)OC(C)C)S(=O)(=O)c1ccc(C)cc1	–	–	–	–	–	–
CC1(C(=O)Nc2ccc3c(c2)OCO3)Cc2c(-c3cccc(C(N)=O)c3)ccnc2O1 (stereo unspecified)	–	–	58.7	·	–	–
Cc1ccc(S(=O)(=O)N(C)C[C@@H]2OCCCC[C@H](C)Oc3ccc(N(C)C)cc3C(=O)N([C@H](C)CO)C[C@H]2C)cc1	·	–	–	·	–	·
COC(=O)c1c(N)sc(C(=O)NCCc2ccccc2)c1C	76	65	83	67	98	99
